Hits are enriched below; roughly 7.9% of the tested compounds scored in any of these assays.
Lassa entry inh: qHTS for Inhibitors of binding or entry into cells for Lassa Virus; Potency, µM (top dose mostly 37.9 µM), for inactives: top-dose activity change, negative = inhibition, hits mostly inhibitors; 300,000 tested, 1.2% active; Lassa virus pseudotype entry inhibition, cell reporter; AID 540256, 2011; calls by dose curve; tested in HEK293 cells; note: potency is the fitted concentration of half-maximal effect; nearly all actives have a fitted effect of over 50% in size
FMDV antiviral: High Throughput Screening for Foot and Mouth Disease Virus Antivirals. FMDV antiviral cell-based qHTS. Potency, µM (top dose mostly 57.9 µM), without a hit: at the highest dose activity change, negative = inhibition, usual class: inhibitors. 410,000 tested, 1.2% active. AID 1159524, 2015; calls by dose curve; tested in HEK293T cells; note: read-out not given here; potency is the fitted concentration of half-maximal effect; nearly all actives have a fitted effect of over 45% in size
HCV inh: qHTS Assay for Inhibitors of Hepatitis C Virus (HCV) | Huh7.5.1 HCVcc-Cre infection, luciferase reporter, 44 h | Potency, µM (highest dose often 41.8 µM), inactives show at the highest dose activity change, negative = inhibition, actives largely listed as inhibitors | 340,000 tested, 3.4% active | AID 651820, 2012; active = well fitted inhibition curve with a large enough effect; inconclusive = small, poorly fitted or top-dose-only effect, or another doubt; inactive = no such curve, though single readings can be large or run the other way; note: potency is the fitted concentration of half-maximal effect
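HCVcc-Cre virus at an moi near 0.5 was added right after compound to cells cultured 4 h from seeding (1,000 cells/well). Luciferase activity was determined 44 h later, 15 min after substrate addition at RT.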
Marburg entry inh: qHTS for inhibitors of binding or entry into cells for Marburg Virus | AID 540276, 2011 | 300,000 tested, 1.8% active | Potency, µM (top dose mostly 37.8 µM), without a hit: at the highest dose activity change, negative = inhibition, actives largely listed as inhibitors | Marburg virus pseudotyped entry inhibition, cell reporter; calls by dose curve; tested in HEK293 cells; note: potency is the fitted concentration of half-maximal effect
HCMV inh: qHTS Assay for inhibitors of the human cytomegalovirus (HCMV); 410,000 tested, 4.5% active; activity change, negative = inhibition, % at 57.5 µM; HFF cells, HCMV-luciferase reporter, 72 h; active compounds read low; in the data active = activity change below about -60%; inconclusive = no clear call, values can overlap the other calls; inactive = above about -39%
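Two-dose cell screen: HFF monolayers treated with compounds and infected with luciferase-expressing HCMV at 1 PFU/cell, 72 h at 37C, then lysed for luciferase measurement.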
Starred values were filed as active, the others as inactive; ? = inconclusive; nt = no result given; [ ] = remark or other dose. % is set by controls: 0 for no effect and ±100 for the full control effect.

SMILES	Lassa entry inh	FMDV antiviral	HCV inh	Marburg entry inh	HCMV inh
O=C1CCCCCN1Cc1nnc(SCc2nc3ccccc3s2)n1-c1ccccn1	-8%	94%	-5%	23%	-107*
COC(=O)C(CC(=O)c1ccc(Br)cc1)n1ccnc1 (stereo not drawn)	nt	nt	1.3µM*	0%	nt
Cc1ccc(CN2CCOc3ccc(CN4CCN(CCO)CC4)cc3C2)s1	nt	-5%	nt	nt	nt
CC(C)Oc1ccc(-c2nc(NCC3CCCO3)c3ccccc3n2)cc1 (stereo not drawn)	?	?	11µM*	?	-78*
S=C(NC1CC1)NC1CCCc2ccccc21 (stereo not drawn)	5%	-4%	3%	21%	-62*
Cn1c(/C=N/Nc2nc3ccccc3[nH]2)nc2ccccc21	?	-23%	?	?	-83*
O=C1Nc2ccc(F)cc2C12OCCO2	15%[46.1 µM]	-6%	-1%	1%[46.1 µM]	-26
COC(=O)C1=C(C)N(Cc2ccccc2)C(=NCc2cccc(C(F)(F)F)c2)N[C@H]1c1cccc(F)c1	nt	40µM*	?	nt	-98*
O=C(NCc1ccncc1)C1Cc2c(-c3ccc4c(c3)OCO4)ccnc2O1 (stereo not drawn)	nt	-19%	nt	nt	-13
CCn1cc(C2=NC(C(C)C)CO2)c2ccccc21 (stereo not drawn)	nt	8%	?	nt	55
O=C(CSc1nc(=O)n2ccccc2n1)N1CCN(c2ccccc2)CC1	-2%	-20%	5%	18%[46.1 µM]	-21
C[N+](C)(C)CCC(=O)N1C/C(=C/c2ccccc2)C(=O)/C(=C\c2ccccc2)C1	?	?	?	?	-67*
Cc1nnsc1SCC(=O)O	-6%	12%	21%	13%	-99*
Cc1ccc(C(=O)NS(=O)(=O)c2ccccc2)cc1	1%	5%	3.2µM*	8%[46.1 µM]	-8
NC(=NCc1ccc(Cl)c(Cl)c1)NC(=O)c1nc(Cl)c(N)nc1N	nt	nt	nt	2.5µM*	nt
CCc1ccc(CNC(=O)c2cnc3sc(N4CCCCCC4)nn3c2=O)cc1	?	-15%	nt	nt	0
Cc1ccccc1NC(=O)CSc1nc2ccccc2c2nc(CCn3c(C)nc4ccccc43)nn12	1%[46.1 µM]	?	nt	nt	-4
COc1ccc(/C=N/Nc2cc(C)nc(N3CCOCC3)n2)cc1	1%	4%	6%	13%[46.1 µM]	27
O=C(COC(=O)C1(c2ccc(F)cc2)CCCC1)NCc1ccco1	-5%	-29%	-16%	-24%[46.1 µM]	-1
Cc1ccn2c(-c3csc(NCc4ccccc4)n3)c(C)nc2c1	?	16µM*	10µM*	?	-81*
O=c1c(S(=O)(=O)c2ccccc2)cn(Cc2cccc(F)c2)c2cc(N3CCOCC3)c(F)cc12	?	-15%	nt	nt	-71*
COc1ccc(CCNc2nc(-c3ccc(C)cc3)cc(C(F)F)n2)cc1OC	?	-11%	nt	11%[46.1 µM]	-25
COc1cc(/C=C\C(=O)OCn2nnc3ccccc3c2=O)cc(OC)c1OC	nt	12%	-12%	nt	57
CCn1cc(C2=NC(CC(C)C)CO2)c2ccccc21 (stereo not drawn)	15%	19%	10µM*	-13%	-1
O=C(COc1ccc(C(=O)c2ccccc2)cc1)Nc1cccnc1	?	?	6.3µM*	?	-38
SMILES	Lassa entry inh	FMDV antiviral	HCV inh	Marburg entry inh	HCMV inh
CCN(CC(=O)Nc1c(F)cccc1F)C(=O)c1cccnc1Sc1ccccc1	-19%	4%	?	8%[46.1 µM]	-28
C[C@H]1C[C@@H](C)O[C@@]2(C1)C(=O)N(Cc1ccccc1C(F)(F)F)c1ccccc12	nt	nt	nt	-15%[14.2 µM]	nt
O=C(NCc1cccc(C(F)(F)F)c1)O[C@H]1CC[C@@]23CCCN2C(=O)CCC[C@H]3[C@H]1Cc1ccccc1	nt	nt	nt	nt	-17
COc1cccc(N2CCN(C(=O)c3ccc(CSc4nc5ccncc5[nH]4)cc3)CC2)c1	?	-19%	?	-40%	-87*
COc1cc([N+](=O)[O-])ccc1NC(=O)NCC1CCN(Cc2ccc(Cl)cc2)CC1	-28%[46.1 µM]	-23%	13µM*	?	1
COc1ccc2[nH]c3c(c2c1)CCN(C(=O)c1cccc(Cl)c1)C3c1ccc(F)cc1 (stereo not drawn)	?	-15%	nt	1µM*	-73*
CCCCCCCOC(=O)C[N+](C)(C)CCOC1CC2CCC1(C)C2(C)C (stereo not drawn)	?	35µM*	?	11µM*	-73*
COc1ccc(NC(=O)Cc2ccc(Cl)cc2Cl)cn1	-10%[46.1 µM]	-13%	-4%	7%[46.1 µM]	-101*
COc1ccc(OC)c(C2=Nn3c(nnc3C3CCCCC3)SC2)c1	-15%	11%	16µM*	?	?
Cc1ccccc1NC(=S)NCc1cccs1	13%	18%	15%	?	22
Cc1ccc(S(=O)(=O)c2nnn3c2nc(N2CCOCC2)c2ccccc23)cc1C	-27%[46.1 µM]	23%	10µM*	5%[46.1 µM]	9
O=C(O)CSc1nc2c(c(C(F)(F)F)n1)CCc1ccccc1-2	7%	-9%	-9%	?	-22
C[n+]1c2n(c3ccccc31)N=C(c1ccc(Br)cc1)CS2	?	?	?	?	-2
CSc1ccc(/C=N/NC(=O)c2sccc2C)cc1	?	-6%	-2%	10µM*	102
C=CCc1ccccc1OCCSc1nc(-c2ccccc2F)nc2cc(=O)[nH]n12	14%[46.1 µM]	-26%	nt	nt	-15
Oc1c(C(Nc2cccc(C(F)(F)F)c2)c2ccncc2)ccc2cccnc12 (stereo not drawn)	?	-16%	6.3µM*	?	-99*
Cn1nc(CC(=O)NC2CCCCCC2)c2ccccc2c1=O	nt	?	3.2µM*	nt	-72*
O=C1N=c2ccccc2=NC1C(=O)c1ccccc1 (stereo not drawn)	nt	nt	nt	6%	nt
Cc1ccc2nc(C)cc(N3CCOCC3)c2c1	-4%	-25%	10µM*	3%	9
O=C(N(CC1CCCCC1)C1=NCCCC1)C12CC3CC(CC(C3)C1)C2	nt	nt	nt	-19%	nt
CCC(=O)Nc1cccc(C(=O)/C=C/c2ccccc2)c1	10µM*	18µM*	-26%	?	-104*
COc1ccccc1NS(=O)(=O)c1cc(N)ccc1N1CCOCC1	23%	19%	?	1%	-28
COc1ccc(CNC(=O)COC(=O)c2ccc(S(=O)(=O)NCc3ccco3)cc2)cc1	nt	-12%	-17%	nt	51
